Reference: PubChem BioAssay AID720511 (Broad Institute, 2013)
Out of some 350,000 compounds screened, about 1,300 (0.37%) were called active. This is one part of a sample in which actives are shown more often than they occur.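 Rule for the calls: active = mean added fluorescence quench of at least 8% versus neutral control, with both replicates also reaching 8%; inconclusive = only one of the mean or replicate conditions met; inactive = mean below 8% and not both replicates reaching 8%.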

Test: F508del CFTR correction, initial screen, CFBE line, single point (AID 720511);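 note: cells transiently co-express mutant CFTR-F508del with the halide-sensitive YFP; corrector assay measuring rescue of mutant channel to the surface after 24 h compound exposure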
Conditions: CFBE cells, YFP halide quenching, at 7.58 µM, hits give high values, % fluorescence drop versus neutral controls, stimulated with forskolin plus potentiator P3
With `CCC(=O)Nc1ccc2c(c1)C(=O)N(C)[C@@H]1CC[C@@H](CC(=O)NCc3ccccc3Cl)O[C@H]1CO2` the activity (quench increase) was -0.213% (inactive).
With `N#C[C@@H]1[C@@H](c2ccccc2)[C@H](CO)N1C(=O)c1cc(Cl)cc(Cl)c1` the activity (quench increase) was -2.95% (inactive).
With `COc1ccc(NC(=O)C2(C)Cc3c(-c4ccc(C(N)=O)cc4)ccnc3O2)cc1` (configuration not stated) the activity (quench increase) was -0.667% (inactive).
With `CCCNC(=O)N1CC2(CN(C(=O)c3cnccn3)C2)c2c([nH]c3cc(OC)ccc23)[C@@H]1CO` the activity (quench increase) was -0.147% (inactive).
With `COc1ccc2c3c(n(C)c2c1)[C@@H](CO)N(CC1CC1)CC31CCN(C(=O)c2cccc(F)c2)CC1` the activity (quench increase) was -0.0985% (inactive).
With `CN(C)CCNC(=O)c1ccc(Cl)c2cc3ccccc3nc12` the activity (quench increase) was 12.3% (active).
In the case of `COCC(=O)Nc1ccc2c(c1)OC[C@@H](C)N(CCc1ccccc1)C[C@H](C)[C@@H](OC)CN(C)C2=O`, the activity (quench increase) was -4.64% (inactive).
In the case of `Cc1noc(C)c1S(=O)(=O)N(C)C[C@H]1Oc2c(NC(=O)c3cnccn3)cccc2C(=O)N([C@H](C)CO)C[C@H]1C`, the activity (quench increase) was -0.706% (inactive).
For `Cc1c(CCC(=O)O)c(=O)oc2c(C)c(OCc3ccccc3Cl)ccc12`, the activity (quench increase) was 9.04% (active).
With `NC(=O)CC(NC(=O)Cc1ccc(Br)cc1)c1ccc(NC2CC3CCC2C3)c([N+](=O)[O-])c1` (configuration not stated) the activity (quench increase) was 10.1% (active).
For `C/C=C/c1ccc2c(c1)O[C@H](CN(C)C(=O)Nc1ccccc1)[C@H](C)CN([C@@H](C)CO)S2(=O)=O`, the activity (quench increase) was -0.894% (inactive).
For `COc1ccc(-c2c(C)cc3oc(=O)cc(-c4ccccc4)c3c2C)cc1C=O`, the activity (quench increase) was 0.386% (inactive).
In the case of `C/C(=N\Nc1ccc(Cl)nn1)c1ccccc1O`, the activity (quench increase) was -2.03% (inactive).
In the case of `CCS(=O)(=O)Nc1ccc2c(c1)C(=O)N(C)[C@H]1CC[C@@H](CC(=O)Nc3ccccc3)O[C@H]1CO2`, the activity (quench increase) was -3.46% (inactive).
For `Cc1ccc(S(=O)(=O)N(C)C[C@H]2OCCCC[C@@H](C)Oc3ccc(NC(=O)NC4CCCCC4)cc3C(=O)N([C@H](C)CO)C[C@@H]2C)cc1`, the activity (quench increase) was 0.861% (inactive).
In the case of `CC(=O)Nc1ccc(S(=O)(=O)N(C)c2nc3ccccc3nc2Cl)cc1`, the activity (quench increase) was 2.1% (inactive).
In the case of `COc1ccc(OC)c(/C(C)=N\NC(=O)c2cc3cc(Cl)ccc3n2C)c1`, the activity (quench increase) was 14.1% (active).
In the case of `C[C@@H]1CCCCO[C@@H](CN(C)CC2CC2)[C@@H](C)CN([C@H](C)CO)C(=O)c2cc(NC(=O)Nc3cccc4ccccc34)ccc2O1`, the activity (quench increase) was -0.347% (inactive).
In the case of `O=C(N[C@H]1CC[C@H](CCn2cc(-c3ccccc3F)nn2)O[C@@H]1CO)c1ccc2c(c1)OCO2`, the activity (quench increase) was -1.87% (inactive).
For `Cc1ccc(S(=O)(=O)N2C[C@H](O)COC[C@H]3O[C@H](CC(=O)N[C@H]4CCN(Cc5ccccc5)C4)CC[C@@H]32)cc1`, the activity (quench increase) was 0.736% (inactive).
For `O=C(C1CCC1)N1CC(=O)N2[C@H](C1)[C@@H](c1ccc(-c3ccccc3F)cc1)[C@@H]2CO`, the activity (quench increase) was 1.31% (inactive).
With `CN(c1ccc(O)cc1)c1nc(-c2cccnc2)cs1` the activity (quench increase) was 3.59% (inactive).
For `CCOC(=O)Cc1ncccc1C(=O)Nc1ccc(OC(F)(F)F)cc1`, the activity (quench increase) was -3.45% (inactive).
In the case of `CCC(=O)N1CC2(CN(Cc3cccnc3)C2)c2c(n(C)c3cc(OC)ccc23)[C@@H]1CO`, the activity (quench increase) was -0.0075% (inactive).
In the case of `NC(=O)c1ncn([C@@H]2O[C@H](C(=O)O)[C@@H](O)[C@H]2O)n1`, the activity (quench increase) was 2.03% (inactive).
In the case of `CN1C(=O)c2cc(NC(=O)c3ccccc3)ccc2OC[C@@H]2O[C@H](CC(=O)NCC3CC3)CC[C@@H]21`, the activity (quench increase) was -1.16% (inactive).
For `O=C(C[C@H]1C=C[C@@H](NC(=O)NC2CCCCC2)[C@@H](CO)O1)NCc1ccc(Cl)cc1`, the activity (quench increase) was 0.0755% (inactive).
For `COc1ccc(-c2cn(CC[C@@H]3CC[C@@H](NS(=O)(=O)c4ccccc4C)[C@H](CO)O3)nn2)cc1`, the activity (quench increase) was 2.94% (inactive).
For `Cc1ccccc1-c1ccc([C@H]2[C@H]3CN(S(=O)(=O)c4ccc(F)cc4)CCCCN3[C@H]2CO)cc1`, the activity (quench increase) was -0.288% (inactive).
With `C[C@@H]1CN([C@H](C)CO)C(=O)Cc2cc(NC(=O)Nc3ccccc3)ccc2O[C@H]1CN(C)Cc1ccc(Cl)c(Cl)c1` the activity (quench increase) was -0.242% (inactive).
For `CC(=O)N(C)C[C@H]1Oc2ncc(-c3cccc(F)c3)cc2C(=O)N([C@@H](C)CO)C[C@H]1C`, the activity (quench increase) was -3.71% (inactive).
With `COCC(=O)Nc1ccc2c(c1)OC[C@@H](C)N(C(=O)c1ccncc1)C[C@@H](C)[C@@H](OC)CN(C)C2=O` the activity (quench increase) was -2.81% (inactive).
For `CCCn1nc(C(=O)Nc2ccc3nc(C)sc3c2)c2ccccc2c1=O`, the activity (quench increase) was -0.539% (inactive).
For `CNC(=O)C[C@@H]1CC[C@@H]2[C@@H](COc3ccc(NC(=O)c4ccc5c(c4)OCO5)cc3C(=O)N2C)O1`, the activity (quench increase) was 0.442% (inactive).
With `COc1ccc(NC(=O)N(C)C[C@H]2OCCCC[C@@H](C)Oc3ccc(NS(=O)(=O)c4ccc(F)cc4)cc3C(=O)N([C@H](C)CO)C[C@H]2C)cc1` the activity (quench increase) was 3.43% (inactive).
In the case of `COc1ccc(C(C)(O)c2nc(-c3ccc(C)c(C)c3)cs2)cc1` (configuration not stated), the activity (quench increase) was 0.543% (inactive).
With `CCOC(=O)C1CSCCS(=O)(=O)N1Cc1ccc(Cl)cc1` (configuration not stated) the activity (quench increase) was -1.25% (inactive).
In the case of `C/C=C/c1cnc2c(c1)C(=O)N([C@@H](C)CO)C[C@@H](C)[C@@H](CN(C)S(=O)(=O)c1ccccc1F)O2`, the activity (quench increase) was -0.914% (inactive).
For `O=C(c1ccccc1)N1CCN(c2cc(-c3ccccc3)nc3cc(-c4cccc(Cl)c4)nn23)CC1`, the activity (quench increase) was -2.01% (inactive).
For `COc1cc(C(=O)NCc2cc3cc(Cl)ccc3n2C)cc(OC)c1OC`, the activity (quench increase) was 2.35% (inactive).
With `CCCC#Cc1ccc2c(c1)O[C@@H](CN(C)CC1CC1)[C@@H](C)CN([C@H](C)CO)S2(=O)=O` the activity (quench increase) was 2.53% (inactive).
With `O=C(COC(=O)c1ccc(F)cc1)NCC1COc2ccccc2O1` (configuration not stated) the activity (quench increase) was -0.696% (inactive).
For `Cc1ccc(Cl)c(OCC(=O)N2CCc3ccccc3C2)c1`, the activity (quench increase) was 0.464% (inactive).
For `C[C@H](CO)N1C[C@H](C)[C@H](CN(C)S(=O)(=O)c2ccc(Cl)cc2)Oc2c(NS(C)(=O)=O)cccc2C1=O`, the activity (quench increase) was 1.05% (inactive).
With `Cc1cccc(C(=O)NCC(=O)OCC(=O)N(C)CC(=O)Nc2ccccc2Cl)c1` the activity (quench increase) was 16.8% (active).
With `CC(=O)Nc1ccc(Nc2c3ccccc3nc3ccccc23)cc1` the activity (quench increase) was 10.8% (active).
With `Cc1cccc(NS(=O)(=O)c2ccc(-c3cnc(C4CC4)o3)cc2)c1` the activity (quench increase) was 10% (active).
In the case of `Cc1ccc2[nH]c(=O)c(CC(=O)O)c(-c3ccccc3)c2c1`, the activity (quench increase) was -4.85% (inactive).
For `COc1ccc(NC(=O)N(C)C[C@H]2Oc3cc(C#CCN(C)C)ccc3S(=O)(=O)N([C@@H](C)CO)C[C@@H]2C)cc1`, the activity (quench increase) was -0.575% (inactive).
With `C[C@@H]1CN([C@H](C)CO)C(=O)c2cc(NS(=O)(=O)c3ccc(Cl)cc3)ccc2O[C@@H]1CN(C)CC1CCCCC1` the activity (quench increase) was -0.515% (inactive).
With `CCOc1ccc(NC(=O)c2ccc(NC(=O)CN3C(=O)C(=O)N(CC(C)C)C3=O)cc2)cc1` the activity (quench increase) was 9.37% (active).
In the case of `Cc1cc(C)c(/C=C2\C(=O)Nc3ccccc32)[nH]1`, the activity (quench increase) was 10.3% (active).
